Among all 190,000 compounds or so, about 80 (0.04%) were called active. Rule as the data show it: active = inhibition above about 40%. These entries were drawn from the full list.
Each compound was assayed against Bcl-2-like protein 1 (Homo sapiens) (UniProt Q07817) (assay: Bcl-XL/Bim peptide interaction blockers – biochemical, multiplexed, bead flow cytometry, human Bcl-XL, primary screen (AID 1007)). Conditions: Bim peptide-Bcl-XL binding, fluorescence, at 10 µM, stronger effect = higher value.
Bcl-2-like protein 1 (Homo sapiens), sequence (Q07817 whole entry, looked up): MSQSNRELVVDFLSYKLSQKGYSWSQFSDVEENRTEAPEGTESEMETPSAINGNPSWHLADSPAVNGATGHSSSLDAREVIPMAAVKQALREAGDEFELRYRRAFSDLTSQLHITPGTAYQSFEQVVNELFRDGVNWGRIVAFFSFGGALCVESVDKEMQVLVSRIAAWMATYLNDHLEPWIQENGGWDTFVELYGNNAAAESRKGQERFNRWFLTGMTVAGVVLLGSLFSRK

inhibition, inactive:
COc1ccc(-c2[nH]ncc2CN(C)Cc2cccnc2)c(F)c1 0%
Cc1ccc2c(c1)C1CN(C)CCC1N2S(=O)(=O)c1ccc(Oc2ccc([N+](=O)[O-])cc2)cc1 (stereo unspecified) -1%
CS(=O)(=O)N(CC(=O)N/N=C/c1ccccn1)c1ccc(Oc2ccccc2)cc1 -4%
CCOCCCNC(=O)C(=O)NCCCOCC -11%
O=C(COC(=O)Cc1ccc(F)cc1)Nc1cc(S(=O)(=O)N2CCOCC2)ccc1N1CCCC1 -11%
Cc1nc(N2CCC(C)CC2)c2c(C)c(C(=O)Nc3cc(F)ccc3C)sc2n1 -5%
Cc1ccc(C)c(CSc2nc(-c3ccco3)nc3c2c(=O)n(C)c(=O)n3C)c1 -2%
CCN(CC)CCn1c(/N=C/c2cc(Br)ccc2O)nc2ccccc21 -11%
O=[N+]([O-])c1ccccc1Nc1ccc(O)cc1 -5%
Cc1c(C(=O)O)nnn1-c1nonc1N 0%
CN1CCN(C(CNS(=O)(=O)c2cccs2)c2cccnc2)CC1 (stereo unspecified) 0%
O=C(Cc1cccs1)N/N=C/c1ccc(OCc2ccccc2)cc1 -4%
O=C(Nc1ccc2oc(-c3ccccc3F)nc2c1)c1ccco1 0%
O=c1c(Cl)c(NCc2ccc(F)cc2Cl)cnn1C12CC3CC(CC(C3)C1)C2 -8%
COC(=O)c1ccc(OCC(O)CN(CCO)CC(O)Cn2ccc3ccccc32)cc1 (stereo unspecified) -8%
CCc1ccc(-c2cc(C(=O)NN3CCN(C)CC3)c3ccccc3n2)cc1 -6%
COc1ccc(CCc2nnc(CCC(=O)NCc3cnn(-c4ccccc4C)c3)o2)cc1 0%
Cc1ccc(NC(=O)Cn2cccc2C2=NC(c3ccccc3)CO2)c(C)c1 (stereo unspecified) -2%
CC(Sc1nc2c([nH]c3ccccc32)c(=O)n1C)c1ccccc1 (stereo unspecified) -6%
O=C(Nc1ccccc1C(=O)N1CCOCC1)c1ccc(Cl)cc1 0%
Cc1nnc(SCC2=C(C(=O)O)N3C(=O)C(NC(=O)Cn4nc(C)c(Cl)c4C)C3SC2)s1 (stereo unspecified) -6%
O=C(NC(CC(=O)N1CCN(c2ccccc2)CC1)c1ccccc1)c1ccccc1Cl (stereo unspecified) -6%
COc1ccc(NC(=O)COc2ccc(C(=O)OCC(=O)N(C)C3CCS(=O)(=O)C3)cc2OC)cc1 (stereo unspecified) -2%
Cn1c(CCC(=O)Nc2ccccc2F)nnc1SCC(=O)Nc1ccccc1Cl -5%
COc1ccc(NC(=O)CC2C(=O)OCC3CCCCN32)cc1Cl (stereo unspecified) -4%
O=[N+]([O-])c1cccc(S(=O)(=O)N2CCCCCC2)c1 -7%
